{
  "source": "the supplement of paper PMC11417369",
  "note": "± gives the standard deviation of the averaged measurements. Over roughly 25,000 sequences, “ln(normalized median fluorescence intensity)” has its median near 8.6; the highest 2% begin near 10. What follows is part of a selection rich in the highest values, with near analogues and random picks from the rest.",
  "data": [
    {"system": "PfAP2-EXP AP2 domain (GST-tagged)", "experiment": "gcPBM binding intensity (ln(normalized median fluorescence intensity)); higher = stronger DNA binding", "how_it_was_run": "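Probes on an Agilent 4 × 180k array were primer-extended, double-stranded and 36 bp long, taken from intergenic genomic regions, with negative controls added. GST-tagged P. falciparum DNA-binding domains from E. coli, about 25 μg on average, were applied to the array for 1 h in 1× PBS containing 1% milk, 0.2 mg/ml BSA, 0.5% salmon testes DNA and 0.03% Triton X-100. Binding intensity, obtained after Alexa488 anti-GST antibody detection and a 488 nm scan, is the highest Masliner-normalised natural-log median intensity across replicate spots of either probe orientation.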", "values": [
      {"sequence": "ATTTGTTCATTTGGTTGTACATAATTTATTTTTATA [XGTACX_site785]", "gcPBM binding intensity (ln)": "8.75 ± 0.33"},
      {"sequence": "TTTTTTCTTTCTTTCAAACACACATTAATTTTATTC [CACACA_site2733]", "gcPBM binding intensity (ln)": "8.66 ± 0.49"},
      {"sequence": "AAATTAATATATAAAAGTACCCATATATTTAATATA [XGTACX_site3551]", "gcPBM binding intensity (ln)": "8.21 ± 0.39"},
      {"sequence": "TATATATATTTATGTACACACACACCGATAAATAAA [CACACA_site4404]", "gcPBM binding intensity (ln)": "8.91 ± 0.48"},
      {"sequence": "TTTTTTAATTAATTACCTTTGAATGTGTATTAGGAC [GTGCAC_negctrl_site651]", "gcPBM binding intensity (ln)": "8.49 ± 0.26"},
      {"sequence": "TTTTTATTTGGTTGTGTACACATATATATATATATA [CACACA_site5844]", "gcPBM binding intensity (ln)": "10.2 ± 0.3"},
      {"sequence": "ATAAAAAAAGGACACACACACATATATATATATATA [CACACA_site5662]", "gcPBM binding intensity (ln)": "10.2 ± 0.42"},
      {"sequence": "TTATATTATATATATGTGCACATTTTTAAACTTGGA", "gcPBM binding intensity (ln)": "8.71 ± 0.27"},
      {"sequence": "ACATTTTTTTCATATCGTACATATTATAATATTTTC [XGTACX_site6524]", "gcPBM binding intensity (ln)": "8.9 ± 0.39"},
      {"sequence": "AATATAACTTAGAATTGTACATAAAAAAAAATATAT [XGTACX_site3313]", "gcPBM binding intensity (ln)": "8.68 ± 0.35"},
      {"sequence": "TTTCTTCATTTTTTCACACATAAGAAAATATAATCA [CACACA_site4275]", "gcPBM binding intensity (ln)": "8.46 ± 0.46"},
      {"sequence": "TCCTTATTTCATATTTTTAAATAATACAAAAAAAAA [CACACA_negctrl_site773]", "gcPBM binding intensity (ln)": "8.06 ± 0.38"},
      {"sequence": "TAAATATATATATAAGTGCATTATATATATATATAA", "gcPBM binding intensity (ln)": "8.58 ± 0.028"},
      {"sequence": "ACAAGAACAGAACGTACACACACATATATATATATA [CACACA_site9143]", "gcPBM binding intensity (ln)": "9.97 ± 0.39"},
      {"sequence": "ATTCTAAATAATAAGAGTACAAATAATATGGAGAAG [XGTACX_site5209]", "gcPBM binding intensity (ln)": "9.12 ± 0.51"},
      {"sequence": "ATGAATATATATATTTGTACATATGTATATATATAT [XGTACX_site7527]", "gcPBM binding intensity (ln)": "9.71 ± 0.15"},
      {"sequence": "TATTCCCCCAAACACACACACACACCCACATACCAC [CACACA_site2304]", "gcPBM binding intensity (ln)": "9.33 ± 0.23"},
      {"sequence": "CAAGAAAAGAAACACACACACATATATATATATATA [CACACA_site3881]", "gcPBM binding intensity (ln)": "10.1 ± 0.26"},
      {"sequence": "TATCGACATTTCATTTGTACATATATACATATATTT [XGTACX_site3346]", "gcPBM binding intensity (ln)": "8.64 ± 0.42"},
      {"sequence": "TATTATTTTTTAAATTGTACAATAAATTATAAAAGG [XGTACX_site1162]", "gcPBM binding intensity (ln)": "8.41 ± 0.39"},
      {"sequence": "AACATATTTATATACACACACATATTTATATGAAAT [CACACA_site6268]", "gcPBM binding intensity (ln)": "8.39 ± 0.33"},
      {"sequence": "GTTTGTATGTCCAAATGTACATATGATTTTATGAAA [XGTACX_site6595]", "gcPBM binding intensity (ln)": "8.72 ± 0.28"},
      {"sequence": "TAACTTCAAAAATCTTGTACATAAATATATAAAACA [XGTACX_site8574]", "gcPBM binding intensity (ln)": "8.53 ± 0.44"},
      {"sequence": "AAGAACAGAACGTACACACACATATATATATATATA [CACACA_site3457]", "gcPBM binding intensity (ln)": "10.2 ± 0.23"},
      {"sequence": "ATATATATATATAAATGTACAGGCTTATCTCTTATT [XGTACX_site1828]", "gcPBM binding intensity (ln)": "10.2 ± 0.12"},
      {"sequence": "CATATAATATAATTATGTACATATATAATAATATAC [XGTACX_site5278]", "gcPBM binding intensity (ln)": "8.47 ± 0.29"},
      {"sequence": "TATTGCCCTTGACACACACACATATAAATAAATATA [CACACA_site7220]", "gcPBM binding intensity (ln)": "8.63 ± 0.37"},
      {"sequence": "ATCATGTTATATACATGTACATATATATATATATAT [XGTACX_site1329]", "gcPBM binding intensity (ln)": "10.2 ± 0.3"},
      {"sequence": "TTTTTTTTTTTTTTTTGTACATATACATATATATAT [XGTACX_site1981]", "gcPBM binding intensity (ln)": "9.3 ± 0.11"},
      {"sequence": "AATATAAACACAAACACACACATATAGATTTATATA [CACACA_site6263]", "gcPBM binding intensity (ln)": "8.55 ± 0.38"},
      {"sequence": "CAAGAATAAAAATACAAGCACACATGTATGAAATAT [CACACA_site3214]", "gcPBM binding intensity (ln)": "8.91 ± 0.42"},
      {"sequence": "AAAATAAAAATAAAAGCACACATAAATATATATATA [CACACA_site8409]", "gcPBM binding intensity (ln)": "9.64 ± 0.28"},
      {"sequence": "TTAGGCAAGGCGGGGGGTACGTTTTTATATAATTAT [XGTACX_site8029]", "gcPBM binding intensity (ln)": "10.7 ± 0.18"},
      {"sequence": "TTGTATAAAATATGTAGTACAATAATATAACATTTT [XGTACX_site8607]", "gcPBM binding intensity (ln)": "8.55 ± 0.2"},
      {"sequence": "CCCCCCCACGAACACACACACATACATACCACATAT [CACACA_site7149]", "gcPBM binding intensity (ln)": "10.41 ± 0.028"},
      {"sequence": "GTACAAATGTTGTGTATATATACACACATACATATA [XGTACX_negctrl_site276]", "gcPBM binding intensity (ln)": "8.69 ± 0.33"},
      {"sequence": "TATCAAAATTGTAATTGTACTTGTAAGTGGATATAT [XGTACX_site5949]", "gcPBM binding intensity (ln)": "8.68 ± 0.3"},
      {"sequence": "TGTTGTTACAGATATACACACATATATATATTATAT [CACACA_site5342]", "gcPBM binding intensity (ln)": "8.55 ± 0.41"},
      {"sequence": "AAAAAAAAAATATATATATATATATATATATATATA [GTGCAC_negctrl_site467]", "gcPBM binding intensity (ln)": "9.95 ± 0.53"},
      {"sequence": "ATTTATATTAAAAGTGTGCACTTTTTTTTTTTTTTT", "gcPBM binding intensity (ln)": "8.67 ± 0.042"},
      {"sequence": "TAATATCTACATATATGTACATATATATATATATAT [XGTACX_site7979]", "gcPBM binding intensity (ln)": "9.94 ± 0.4"},
      {"sequence": "CATTTATATATATACACACACACAAAAAAAAAAAAA [CACACA_site2645]", "gcPBM binding intensity (ln)": "8.44 ± 0.49"},
      {"sequence": "AAAAATTTTATATTCACACACATATATATATATATA [CACACA_site624]", "gcPBM binding intensity (ln)": "10.2 ± 0.42"},
      {"sequence": "TTTATGTGTATTAAGTGTACACATATAGTGTATTTT [XGTACX_site999]", "gcPBM binding intensity (ln)": "8.42 ± 0.31"},
      {"sequence": "AACAGATAATATAAAAAAAAAAAAAAAAATAATTAA [GTGCAC_negctrl_site69]", "gcPBM binding intensity (ln)": "8.07 ± 0.53"},
      {"sequence": "AACAGACATAGACACACACACATATATTTATTTATA [CACACA_site7571]", "gcPBM binding intensity (ln)": "8.64 ± 0.4"},
      {"sequence": "ACAGCTCTAGGACATGCATGTTATATAGAAAAAGAG [TGCATGCA_site703]", "gcPBM binding intensity (ln)": "9.59 ± 0.32"},
      {"sequence": "ATACAAAAGGGGAATACACACACATATATATATATA [CACACA_site8694]", "gcPBM binding intensity (ln)": "10.1 ± 0.33"},
      {"sequence": "AACTTACTTGGACATACACACATATAGATTTATATA [CACACA_site7412]", "gcPBM binding intensity (ln)": "8.84 ± 0.3"},
      {"sequence": "AATATAAAAAGGCACACACACAAAAAAAAAAAAAAA [CACACA_site896]", "gcPBM binding intensity (ln)": "8.26 ± 0.49"},
      {"sequence": "AAAAATAAAGGGTGTGCACACAAAAATATATATATA [CACACA_site1727]", "gcPBM binding intensity (ln)": "9.805 ± 0.078"},
      {"sequence": "ACATATAATATAAATTGTACATATAAATATATTATT [XGTACX_site4268]", "gcPBM binding intensity (ln)": "8.38 ± 0.32"},
      {"sequence": "ATAAAAATATTATAAGCACACATATATATATATATA [CACACA_site8781]", "gcPBM binding intensity (ln)": "10.2 ± 0.34"},
      {"sequence": "ATTATTGTTTATTGATTTTTGTTAAAATAGGAAATT [GTGCAC_negctrl_site181]", "gcPBM binding intensity (ln)": "8.37 ± 0.4"},
      {"sequence": "GCTATAAATATAATCACACATAAATATATAATATAT [CACACA_site5144]", "gcPBM binding intensity (ln)": "8.23 ± 0.29"},
      {"sequence": "GCACAACATATATTATCACACACATATATATATATA [CACACA_site8619]", "gcPBM binding intensity (ln)": "10.3 ± 0.18"}
    ]}
  ]
}
